This is an account of results in publication PMC12820563, “FoxP3 forms a head-to-head dimer in vivo and stabilizes its multimerization on adjacent microsatellites”.

In all, about 16,000 sequences were measured (“rpm ratio (pull-down/input)”: median about 0.5, highest 2% from about 5.5 on). The sample holds the highest values, similar sequences and a random draw of the others, so the mix is not that of the screen.

For the assay, the target named is T1, MBP-FoxP3dN (Mus musculus, UniProt Q99JB6 188-423).
T1 sequence: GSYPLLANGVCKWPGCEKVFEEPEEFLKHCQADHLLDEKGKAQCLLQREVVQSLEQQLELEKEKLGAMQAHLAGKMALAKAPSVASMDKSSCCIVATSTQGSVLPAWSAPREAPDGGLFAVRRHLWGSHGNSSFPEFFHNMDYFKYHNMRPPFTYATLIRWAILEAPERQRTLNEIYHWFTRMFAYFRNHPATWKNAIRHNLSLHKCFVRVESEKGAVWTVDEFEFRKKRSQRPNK
Briefly: PD-seq (MBP pull-down with sequencing); 20 mM Tris-HCl pH 7.5, 100 mM NaCl, 1.5 mM MgCl2, 0.4 uM protein, 0.1 uM dsDNA library, 30 min, room temperature, amylose pull-down; high values mean tight binding. Conditions: protein: recombinant; tags: His6-MBP; chain copies: 2; dsDNA, one strand shown. In short, it runs like this:
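Amylose resin was used to capture complexes formed during 30 min at room temperature in Tris pH 7.5 buffer with NaCl and MgCl2 between 0.4 µM His6-MBP-tagged mouse FoxP3 or FoxP1 fragment lacking the N-terminus, expressed in E. coli, and 0.1 µM Klenow-filled double-stranded degenerate DNA library. After three washes, the DNA was released with proteinase K, barcoded by PCR and sequenced on Illumina. Binding is pooled-replicate reads-per-million enrichment, pull-down over input.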
Regarding “GATGATTGTTCTCCCAGCTGATGAATTGTTAAAATCGAGTAAACAAATTTTCCTAATCTTTCTGTTCAAGCGCCATCTAC”, the binding signal is 0.291 RPM ratio (pull-down/input).

With “GATGATTGTTCTCCCAGCTGATGAATTAGATCATTCGAGTAAACAAATTTTCCTAATCTTTCTGTTCAAGCGCCATCTAC”, the binding signal is 0.534 RPM ratio (pull-down/input).

Consider “GATGATTGTTCTCCCAGCTGATGAATTTCCGTTATCGAGTAAACAAATTTTCCTAATCTTTCTGTTCAAGCGCCATCTAC”, for which the binding signal is 0.615 RPM ratio (pull-down/input).

With “GATGATTGTTCTCCCAGCTGATGAATTATGATTTTCGAGTAAACAAATTTTCCTAATCTTTCTGTTCAAGCGCCATCTAC”, the binding signal is 1.8 RPM ratio (pull-down/input).

On to “GATGATTGTTCTCCCAGCTGATGAATTATGCGCCTCGAGTAAACAAATTTTCCTAATCTTTCTGTTCAAGCGCCATCTAC”, for which the binding signal was 2.82 RPM ratio (pull-down/input).

As to “GATGATTGTTCTCCCAGCTGATGAATTCGCATGTTCGAGTAAACAAATTTTCCTAATCTTTCTGTTCAAGCGCCATCTAC”, the binding signal is 1.95 RPM ratio (pull-down/input).

Regarding “GATGATTGTTCTCCCAGCTGATGAATTCCCGCATTCGAGTAAACAAATTTTCCTAATCTTTCTGTTCAAGCGCCATCTAC”, the binding signal is 5.9 RPM ratio (pull-down/input).

Consider “GATGATTGTTCTCCCAGCTGATGAATTTTACTCATCGAGTAAACAAATTTTCCTAATCTTTCTGTTCAAGCGCCATCTAC”, for which the binding signal is 0.402 RPM ratio (pull-down/input).

On to “GATGATTGTTCTCCCAGCTGATGAATTGTTTATTTCGAGTAAACAAATTTTCCTAATCTTTCTGTTCAAGCGCCATCTAC”, for which the binding signal is 6.99 RPM ratio (pull-down/input).

For the sequence “GATGATTGTTCTCCCAGCTGATGAATTTGTTGCTTCGAGTAAACAAATTTTCCTAATCTTTCTGTTCAAGCGCCATCTAC”, the binding signal was 6.86 RPM ratio (pull-down/input).

Take “GATGATTGTTCTCCCAGCTGATGAATTTTTGCTTTCGAGTAAACAAATTTTCCTAATCTTTCTGTTCAAGCGCCATCTAC”: the binding signal was 0.978 RPM ratio (pull-down/input).

Consider “GATGATTGTTCTCCCAGCTGATGAATTGTGTTGATCGAGTAAACAAATTTTCCTAATCTTTCTGTTCAAGCGCCATCTAC”, for which the binding signal was 7.06 RPM ratio (pull-down/input).

As to “GATGATTGTTCTCCCAGCTGATGAATTGTCGTGTTCGAGTAAACAAATTTTCCTAATCTTTCTGTTCAAGCGCCATCTAC”, the binding signal is 0.915 RPM ratio (pull-down/input).

In the case of “GATGATTGTTCTCCCAGCTGATGAATTATTTCTTTCGAGTAAACAAATTTTCCTAATCTTTCTGTTCAAGCGCCATCTAC”, the binding signal was 0.419 RPM ratio (pull-down/input).

Take “GATGATTGTTCTCCCAGCTGATGAATTGCCCATGTCGAGTAAACAAATTTTCCTAATCTTTCTGTTCAAGCGCCATCTAC”: the binding signal was 0.577 RPM ratio (pull-down/input).

On to “GATGATTGTTCTCCCAGCTGATGAATTCAATTGTTCGAGTAAACAAATTTTCCTAATCTTTCTGTTCAAGCGCCATCTAC”, for which the binding signal was 3.36 RPM ratio (pull-down/input).

With “GATGATTGTTCTCCCAGCTGATGAATTTGCTATTTCGAGTAAACAAATTTTCCTAATCTTTCTGTTCAAGCGCCATCTAC”, the binding signal was 5.54 RPM ratio (pull-down/input).

Take “GATGATTGTTCTCCCAGCTGATGAATTTGTGTTCTCGAGTAAACAAATTTTCCTAATCTTTCTGTTCAAGCGCCATCTAC”: the binding signal was 6.29 RPM ratio (pull-down/input).

Take “GATGATTGTTCTCCCAGCTGATGAATTTTCCGCATCGAGTAAACAAATTTTCCTAATCTTTCTGTTCAAGCGCCATCTAC”: the binding signal is 1.07 RPM ratio (pull-down/input).

In the case of “GATGATTGTTCTCCCAGCTGATGAATTCAGTAACTCGAGTAAACAAATTTTCCTAATCTTTCTGTTCAAGCGCCATCTAC”, the binding signal is 1.34 RPM ratio (pull-down/input).

On to “GATGATTGTTCTCCCAGCTGATGAATTTATTTAGTCGAGTAAACAAATTTTCCTAATCTTTCTGTTCAAGCGCCATCTAC”, for which the binding signal is 5.5 RPM ratio (pull-down/input).

In the case of “GATGATTGTTCTCCCAGCTGATGAATTGTGTGTTTCGAGTAAACAAATTTTCCTAATCTTTCTGTTCAAGCGCCATCTAC”, the binding signal is 4.97 RPM ratio (pull-down/input).

As to “GATGATTGTTCTCCCAGCTGATGAATTTTACGCATCGAGTAAACAAATTTTCCTAATCTTTCTGTTCAAGCGCCATCTAC”, the binding signal is 1.01 RPM ratio (pull-down/input).

“GATGATTGTTCTCCCAGCTGATGAATTAACGGGTTCGAGTAAACAAATTTTCCTAATCTTTCTGTTCAAGCGCCATCTAC”: the binding signal is 0.329 RPM ratio (pull-down/input).

For the sequence “GATGATTGTTCTCCCAGCTGATGAATTCAGGACCTCGAGTAAACAAATTTTCCTAATCTTTCTGTTCAAGCGCCATCTAC”, the binding signal is 0.26 RPM ratio (pull-down/input).

Take “GATGATTGTTCTCCCAGCTGATGAATTGGGTTAGTCGAGTAAACAAATTTTCCTAATCTTTCTGTTCAAGCGCCATCTAC”: the binding signal is 0.756 RPM ratio (pull-down/input).

On to “GATGATTGTTCTCCCAGCTGATGAATTATGTTAGTCGAGTAAACAAATTTTCCTAATCTTTCTGTTCAAGCGCCATCTAC”, for which the binding signal is 5.81 RPM ratio (pull-down/input).

For “GATGATTGTTCTCCCAGCTGATGAATTACTATTATCGAGTAAACAAATTTTCCTAATCTTTCTGTTCAAGCGCCATCTAC”, the binding signal was 0.758 RPM ratio (pull-down/input).

For the sequence “GATGATTGTTCTCCCAGCTGATGAATTGGGACTGTCGAGTAAACAAATTTTCCTAATCTTTCTGTTCAAGCGCCATCTAC”, the binding signal is 0.673 RPM ratio (pull-down/input).

For the sequence “GATGATTGTTCTCCCAGCTGATGAATTTAGCCCATCGAGTAAACAAATTTTCCTAATCTTTCTGTTCAAGCGCCATCTAC”, the binding signal is 1.28 RPM ratio (pull-down/input).

Regarding “GATGATTGTTCTCCCAGCTGATGAATTTGCCCTCTCGAGTAAACAAATTTTCCTAATCTTTCTGTTCAAGCGCCATCTAC”, the binding signal is 0.526 RPM ratio (pull-down/input).

As to “GATGATTGTTCTCCCAGCTGATGAATTCATTCCGTCGAGTAAACAAATTTTCCTAATCTTTCTGTTCAAGCGCCATCTAC”, the binding signal was 0.236 RPM ratio (pull-down/input).

On to “GATGATTGTTCTCCCAGCTGATGAATTTTGTCCGTCGAGTAAACAAATTTTCCTAATCTTTCTGTTCAAGCGCCATCTAC”, for which the binding signal was 0.813 RPM ratio (pull-down/input).

“GATGATTGTTCTCCCAGCTGATGAATTAGTAAACTCGAGTAAACAAATTTTCCTAATCTTTCTGTTCAAGCGCCATCTAC”: the binding signal was 1.08 RPM ratio (pull-down/input).

As to “GATGATTGTTCTCCCAGCTGATGAATTAGTGTTGTCGAGTAAACAAATTTTCCTAATCTTTCTGTTCAAGCGCCATCTAC”, the binding signal was 3.93 RPM ratio (pull-down/input).

With “GATGATTGTTCTCCCAGCTGATGAATTTTGCTACTCGAGTAAACAAATTTTCCTAATCTTTCTGTTCAAGCGCCATCTAC”, the binding signal was 2.59 RPM ratio (pull-down/input).

Consider “GATGATTGTTCTCCCAGCTGATGAATTGGTTACCTCGAGTAAACAAATTTTCCTAATCTTTCTGTTCAAGCGCCATCTAC”, for which the binding signal was 0.673 RPM ratio (pull-down/input).

Consider “GATGATTGTTCTCCCAGCTGATGAATTTGGACTGTCGAGTAAACAAATTTTCCTAATCTTTCTGTTCAAGCGCCATCTAC”, for which the binding signal is 0.82 RPM ratio (pull-down/input).

Take “GATGATTGTTCTCCCAGCTGATGAATTGCTCAAATCGAGTAAACAAATTTTCCTAATCTTTCTGTTCAAGCGCCATCTAC”: the binding signal was 0.408 RPM ratio (pull-down/input).

Regarding “GATGATTGTTCTCCCAGCTGATGAATTGCCTCGGTCGAGTAAACAAATTTTCCTAATCTTTCTGTTCAAGCGCCATCTAC”, the binding signal was 0.565 RPM ratio (pull-down/input).

As for “GATGATTGTTCTCCCAGCTGATGAATTTTAAGCATCGAGTAAACAAATTTTCCTAATCTTTCTGTTCAAGCGCCATCTAC”, the binding signal was 0.881 RPM ratio (pull-down/input).

Consider “GATGATTGTTCTCCCAGCTGATGAATTAGTTCTTTCGAGTAAACAAATTTTCCTAATCTTTCTGTTCAAGCGCCATCTAC”, for which the binding signal was 0.409 RPM ratio (pull-down/input).

Take “GATGATTGTTCTCCCAGCTGATGAATTGTGCATGTCGAGTAAACAAATTTTCCTAATCTTTCTGTTCAAGCGCCATCTAC”: the binding signal was 7.05 RPM ratio (pull-down/input).

Consider “GATGATTGTTCTCCCAGCTGATGAATTATGCATGTCGAGTAAACAAATTTTCCTAATCTTTCTGTTCAAGCGCCATCTAC”, for which the binding signal was 6.46 RPM ratio (pull-down/input).
